High-throughput results as filed in PubChem BioAssay.
HT1080 IDH1KD tx: HT-1080 IDH1 knockdown cell toxicity (counter line); Potency, µM (doses to about 46.1 µM), inactives show at the highest dose activity, negative = toxicity, actives largely listed as cytotoxic; hit rate 2% among 360,000; AID 686971; HT-1080 IDH1 knockdown viability, ATP luminescence, 48 h;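 note: potency is the fitted concentration of half-maximal effect; 0% = DMSO wells and -100% = cell-free medium wells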
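CellTiter-Glo luminescence after 48 h compound exposure at 37 degrees C of IDH1-knockdown HT-1080 cells in 5% FBS RPMI. %Activity scaled between DMSO wells and cell-free media wells, with curves fitted and assigned curve classes.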
DT40 TDP1 no CPT: qHTS for Inhibitors of human tyrosyl-DNA phosphodiesterase 1 (TDP1): qHTS in cells in absence of CPT; Potency, µM (doses to about 46.2 µM), for the others: at the top dose activity change, negative = growth inhibition, usual class: inhibitors; hit rate 15% among 420,000; DT40 Tdp1-/- hTDP1 cells, no CPT, ATP luminescence, 48 h; AID 686978, 2013; note: potency is the fitted concentration of half-maximal effect; nearly all actives have a fitted effect of over 55% in size
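A cellular qHTS used chicken DT40 cells lacking endogenous Tdp1 but carrying stably transfected human TDP1. Compounds were applied without camptothecin, and cell growth kinetics were judged by ATP-dependent luminescence after ≥48 hr.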
HT1080-NT tox: kills 2HG-producing HT-1080-NT fibrosarcoma cells; HT-1080-NT fibrosarcoma viability, CellTiter-Glo ATP luminescence, 48 h; Potency, µM (highest dose often 46.1 µM), for the others: at the top dose activity, negative = less viability, usual class: cytotoxic; hit rate 1.6% among 360,000; AID 686970;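 note: NT is the 2HG producing partner of a matched IDH1 knockdown line; potency is the fitted concentration of half-maximal effect; 0% = DMSO-treated cells and -100% = media-only wells without cells; nearly all actives have a fitted effect of over 55% in size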
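Compounds were tested in concentration-response format on HT-1080-NT cells for 48 hours at 37 degrees C. Cell viability came from CellTiter-Glo luminescence; curves were classified by r2, response magnitude and activity.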
TDP1 cell CPT: growth inhibition of DT40 Tdp1-/-;hTDP1 cells with camptothecin (screen for TDP1 inhibitors). Potency, µM (top dose mostly 46.2 µM), inactives show at the highest dose activity change, negative = growth inhibition, hits mostly inhibitors. chicken DT40 Tdp1-/-;hTDP1 cells + 20 nM CPT, ATP luminescence, 48 h. hit rate 12% among 420,000; note: potency is the fitted concentration of half-maximal effect; nearly all actives have a fitted effect of over 55% in size
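Chicken DT40 Tdp1-/- cells complemented with human TDP1, 400 cells/well, exposed to compounds plus 20 nM camptothecin for at least 48 h at 37 C; viability read as ATP content by CellTiter-Glo luminescence.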
IL1B secr inh: inhibitors of inflammasome signaling (IL-1 beta secretion). THP-1 LPS/ATP IL-1B secretion, AlphaLISA, 16 h; active compounds read low. activity change, % at 57.5 µM. hit rate 4.7% among 360,000. AID 743279; in the data active = activity change below about -50%; inconclusive = mostly about -30% to -49%
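Secreted IL-1B measured by AlphaLISA bead assay after 16 h compound exposure of THP-1 cells; compounds (final up to 57.5 uM) added 1 h before LPS (250 ng/mL) and ATP (1.25 mM) stimulation; lower signal means less secretion.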
12-LOX inh: blocks human arachidonate 12S-lipoxygenase. P18054. purified 12hLO, xylenol orange hydroperoxide absorbance. Potency, µM (highest dose often 108 µM), for the others: top-dose activity change, negative = inhibition, actives largely listed as inhibitors. hit rate 1.1% among 580,000. AID 1671190; note: potency is the fitted concentration of half-maximal effect
Target sequence (P18054 whole entry, looked up): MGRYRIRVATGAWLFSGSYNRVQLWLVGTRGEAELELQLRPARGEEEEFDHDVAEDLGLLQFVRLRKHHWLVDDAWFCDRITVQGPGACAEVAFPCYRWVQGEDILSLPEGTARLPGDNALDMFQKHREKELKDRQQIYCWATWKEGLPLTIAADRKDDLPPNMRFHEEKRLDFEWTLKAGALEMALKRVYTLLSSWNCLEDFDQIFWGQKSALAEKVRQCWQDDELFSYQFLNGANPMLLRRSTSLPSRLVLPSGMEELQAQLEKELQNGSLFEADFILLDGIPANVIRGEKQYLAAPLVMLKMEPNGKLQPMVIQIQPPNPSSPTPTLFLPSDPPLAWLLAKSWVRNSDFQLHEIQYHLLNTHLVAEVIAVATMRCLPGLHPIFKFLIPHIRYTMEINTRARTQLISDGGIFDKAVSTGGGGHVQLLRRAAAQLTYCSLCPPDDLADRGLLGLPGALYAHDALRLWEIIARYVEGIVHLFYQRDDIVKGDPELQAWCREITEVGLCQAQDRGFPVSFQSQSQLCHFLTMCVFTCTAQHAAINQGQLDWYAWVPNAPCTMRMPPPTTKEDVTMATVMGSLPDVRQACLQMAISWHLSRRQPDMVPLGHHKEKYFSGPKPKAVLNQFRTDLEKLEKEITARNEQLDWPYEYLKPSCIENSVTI
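Hydroperoxide product was detected by ferrous iron/xylenol orange as the 573 to 405 nm absorbance ratio. Arachidonic acid at 40 uM (final) was turned over for 30 min at room temperature by 150 nM human 12hLO, pH 7.0 Hepes buffer, after 15 min compound preincubation.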
* hit, by the source's call; ? = inconclusive; . = no result given; ! = a repeat was not active; [ ] = dose if it differs, or a comment. This excerpt belongs to a sample that is enriched for hits. Unless noted, calls come from the whole dose curve; as a rule, active = well fitted curve in the direction sought with a large enough effect; inconclusive = small, poorly fitted or top-dose-only effect, or another doubt; inactive = no such curve, though single readings can be large; an effect the other way counts as inactive or inconclusive. Unless noted, % is set by controls: 0 for no effect and ±100 for the full control effect.

SMILES | HT1080 IDH1KD tx | DT40 TDP1 no CPT | HT1080-NT tox | TDP1 cell CPT | IL1B secr inh | 12-LOX inh
Cc1ccc(CN2C(=O)C(O)(c3c[nH]c4ccccc34)c3cc(Cl)ccc32)cc1 (stereo not drawn) | . | 23µM* | . | ? | . | ?
CN1CCN(CCCNC(=O)c2cc3c(=O)n(C)c4ccccc4c3s2)CC1 | -29% | 12µM* | ? | 8.2µM* | -81* | 15%
Cc1cc(C)nc(N2CCC(C(=O)Nc3ccc(Oc4ccccc4)cc3)CC2)n1 | 5% | 8.2µM* | 6% | 5.8µM* | 23 | -5%
Cc1cc(S(=O)(=O)Nc2ccc3c(c2)n(C)c(=O)n3C)ccc1F | -6% | 29µM* | -1% | 21µM* | -18 | -14%
COc1ccccc1-c1nnc2sc(COc3ccccc3)nn12 | -15% | -27% | -2%[9.24 µM] | -18% | -11 | 23%
Cc1ccccc1-c1noc(CSc2nc3ccccc3[nH]2)n1 | . | 6.5µM* | . | 18µM* | . | -20%
CCc1c(C(=O)NC2CCC(C)CC2)csc1C (stereo not drawn) | . | . | . | . | . | -1%
Nc1nc2cc(S(=O)(=O)NC3=NCCCCC3)ccc2s1 | 2% | 13µM* | 22% | 15µM* | ? | 15%
Cc1ccc(C)c(NC(=O)CSc2nccn2Cc2ccco2)c1 | 9% | 10% | 16% | -26% | 18 | .
Cc1ccc(C2(c3noc(CN(C)Cc4cccnc4)n3)CCCC2)cc1 | 7% | ? | 5% | ? | 3 | 21%
Cc1cc(Cl)ccc1C(O)c1ncc(-c2ccc3ccccc3c2)[nH]1 (stereo not drawn) | ? | ? | ? | ? | -22 | ?
COc1cccc(-c2csc(N3CCN(C(=S)Nc4ccc(Cl)cc4)CC3)n2)c1 | 0% | ? | -21% | ? | -82* | -17%
CC(C)OCCCNC(=O)c1ccc2c(=O)n(Cc3ccc4c(c3)OCO4)c(=S)[nH]c2c1 | 11% | -11% | 9% | 0% | 6 | 6%
Cc1cc(C)c2c(CC(=O)Nc3ccc(F)cc3)coc2c1 | . | -30% | . | ? | . | ?
Cc1ccc(-c2nc3c4ccccc4ccn3c2Cc2ccccc2C(F)(F)F)cc1 | 8% | 16µM* | 10% | ? | 22 | -11%
CSC1CCCCC1(O)CSc1nc(-c2ccc(C)cc2)cc(-c2ccccc2)c1C#N (stereo not drawn) | . | . | . | . | . | -2%
NS(=O)(=O)c1ccc(NC(=O)COC(=O)c2ncc(Cl)c(Cl)c2Cl)cc1 | -6% | -16% | -5% | -14% | -62* | ?
Cc1ccccc1C(=O)N1CCC(C(=O)NCc2coc(-c3cccs3)n2)CC1 | . | . | . | . | . | 5%
O=C(c1ccccc1F)N1CCCC(c2nc3ccccc3o2)C1 (stereo not drawn) | . | . | . | . | . | 3%
COc1ccccc1OCCNC(=O)C1CCCN(Cc2ccncc2)CCC(=O)NCC1 (stereo not drawn) | . | . | . | . | . | 24%
Cc1cc(-c2ccc(C)c(S(=O)(=O)N(C(C)C)C3CCCCC3)c2)on1 | . | ? | . | 21µM* | . | ?
O=C(CCl)Nc1cccc(S(=O)(=O)NC2=NCCCCC2)c1 | ? | 5.2µM* | 3.7µM* | 3.7µM* | -99* | -79%
CC(Nc1nc(N2CCCCC2)nc2ccccc12)c1ccccc1 (stereo not drawn) | ? | 23µM* | ? | ? | ? | ?
Cc1cccn2c(=O)c(/C=C3\SC(=S)NC3=O)c(NCCCN3CCOCC3)nc12 | 5% | 23µM* | 0% | ? | -83* | -15%
COc1ccc(-c2c3c(=O)n(C)c(=O)n(C)c3cn2-c2ccccc2O)cc1 | -22% | -27% | -26% | ? | 40 | 0%
SMILES | HT1080 IDH1KD tx | DT40 TDP1 no CPT | HT1080-NT tox | TDP1 cell CPT | IL1B secr inh | 12-LOX inh
CN1C(=O)c2ccccc2NC1c1cc2ccccc2[nH]c1=O (stereo not drawn) | . | . | . | . | . | 7.1µM*
COc1ccc(-c2cc(N3CCC(NC(=O)c4cccnc4)C3)n[nH]2)cc1 (stereo not drawn) | . | . | . | . | . | 30%
CCOC(=O)COc1ccc2cc(-c3ccccc3)c(=O)oc2c1 | . | . | . | . | . | 41%
COC(=O)c1ccccc1NC(=O)Cn1cnc2cc(C)c(C)cc21 | -23% | 23µM* | 2% | 15µM* | 30 | 13%
CN1CCN(S(=O)(=O)c2ccc(Nc3cccc(Cl)c3)c([N+](=O)[O-])c2)CC1 | -12% | 23µM* | -10% | ? | -8 | 9%
Nc1nc2c(ncn2C2CC(O)C(CO)O2)c(=O)[nH]1 (stereo not drawn) | . | 5.8µM* | . | 10µM* | . | .
Cc1ccc(Oc2ccccc2NC(=O)c2ccncc2)cc1 | . | . | . | . | . | 0%
Cc1cccc(N2CCN(C(=O)c3ccc(NC(=O)c4nsc5ccccc45)cc3)CC2C)c1 (stereo not drawn) | . | 6.5µM* | . | 9.2µM* | . | -2%
O=C(O)CC(CCc1ccccc1)OC1OC(CO)C(O)C(O)C1O (stereo not drawn) | -4% | 9% | -3% | 0% | -13 | 45µM*
N#Cc1ccc(C(=O)NC2CCCC(C(F)(F)F)C2)cc1 (stereo not drawn) | . | . | . | . | . | 3%
O=C(NCC(=O)N1CCCCC1)C1CCCN(S(=O)(=O)c2ccc(Cl)cc2)C1 (stereo not drawn) | . | . | . | . | . | -1%
C[C@@H]1CN([C@@H](C)CO)C(=O)c2cc(NC(=O)Nc3ccc(F)cc3)ccc2O[C@@H]1CN(C)Cc1ccc(Oc2ccccc2)cc1 | 16µM* | 21µM* | ? | ? | 0 | ?
Cc1ccccc1NC(=O)N(Cc1nnc2n1CCCCC2)c1ccc(F)cc1 | . | . | . | . | . | -3%
O=C(/C=C/c1cccc([N+](=O)[O-])c1)Nc1cccc(NC(=O)c2cccs2)c1 | -6% | 18µM* | -19% | 5.8µM* | -60* | -9%
COc1ccc(Cl)cc1NC(=O)CSc1nc(N2CCOCC2)nc(N2CCOCC2)n1 | 8% | ? | 1% | ? | 5 | 9%
CCCCOc1ccccc1NC(=O)Cn1c(-c2cncs2)nc2ccccc21 | . | ? | . | 23µM* | . | -2%
c1ccc2c(c1)OCCOCCOCCOCCOc1ccccc1OCCO2 | . | . | . | . | . | -3%
CC(=O)N1c2ccc(S(=O)(=O)NCC3CCC(C(=O)N(C)Cc4ccccc4)CC3)cc2CC1C (stereo not drawn) | -18% | ? | -17% | ? | 0 | 14%
CC1CCN(CCCNC(=O)c2cc3c(s2)-c2ccccc2OC3)CC1 | ? | ? | 23µM* | ? | -27 | -6%
Cc1cc(-n2c(C)cc(C(=O)COc3ccc4ccc(=O)oc4c3)c2C)no1 | -1% | ? | -5% | ? | -8 | 0%
CC(=O)Nc1ccc(-c2cc(N)n(-c3ccccc3)n2)cc1 | -5% | -23% | 6% | -20% | -5 | -18%
O=C(CCN1CCN(c2ccccc2F)CC1)c1ccc(Br)cc1 | ? | 2.9µM* | ? | 2.6µM* | -2 | .
Cc1cc(CS(=O)(=O)Cc2ccc(Cl)cc2)on1 | . | . | . | . | . | 37%
COc1cc(C(=O)OCC(=O)Nc2ccc(SC(F)F)cc2)cc(OC)c1OC | 1% | ? | -7% | ? | -4 | -12%
Cc1cc(C)c(S(=O)(=O)Nc2cnc3ccccc3c2)c(C)c1 | -12% | ? | -20% | ? | -73* | 16µM*!
CN1CCc2c([nH]c3ccccc23)C12CCN(C(=O)c1ccccn1)CC2 | . | . | . | . | . | 22%
